According to PubChem BioAssay:
The source made the active and inactive calls. Rule as the data show it, unless noted: active = nuclear beta-catenin stimulation mostly above about 4.2% (no sharp cut-off); inactive = mostly below about 10%.

Assays:
[1] = stimulators of nuclear beta-catenin in C2C12, primary screen, imaging, WNT3A-conditioned medium, mouse C2C12, NPC library (AID 1117326); conditions: stronger effect = higher value; also: reference of the scale not given here
[2] = stimulators of insulin release from INS-1E, primary screen, cell-based, 5 mM glucose, NPC library (AID 1117329;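 active = compound raises insulin release from rat beta cells at 5 mM glucose, no numeric limit stated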; also: reference of the scale not given here); conditions: rat INS-1E insulin secretion, at 10 µM, stronger effect = higher value
[3] = growth inhibition of GSK3B-pretreated HCT116 cells – cell-based, CellTiter-Glo, 0.2 to 20 µM (AID 1117336;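 active = compounds lowering colon cancer cell viability after pretreatment blocking the GSK3B kinase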); conditions: HCT116 viability after GSK3B inhibitor, at 20 µM, stronger effect = higher value
[4] = inhibition of endothelial tube formation, primary screen, imaging, VEGF stimulated, CD31 staining, tube area, NPC library (AID 1117340;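 active = compound that reduces growth-factor-driven endothelial tube area in a mixed cell culture, no cutoff stated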); conditions: VEGF-stimulated ADSC/ECFC co-culture, at 10 µM, stronger effect = higher value
[5] = glucagon-like peptide 1 release enhancers, primary assay, NCI-H716 cell line, NPC library (AID 1117341;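 active = compound raises GLP1 secretion from the human gut endocrine cells, with no numeric limit stated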; also: reference of the scale not given here); conditions: NCI-H716 cells, at 10 µM, stronger effect = higher value
[6] = HCT116 colon cancer cell growth inhibition, primary screen, CellTiter-Glo luminescence, NPC library (AID 1117342;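 active = compounds that lower survival of HCT116 colon cancer cells in the luminescence readout, no numeric limit stated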); conditions: at 20 µM (top of the series)
[7] = CellTiter-Glo luminescent readout of SW480 viability loss, NPC library primary (AID 1117343;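 active = compounds that lower viability of the colon cancer cells in the luminescence readout, with no numeric limit stated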); conditions: CellTiter-Glo luminescence; at 20 µM (top of the series)
[8] = decreased DLD-1 cellular survival, CellTiter-Glo luminescent readout, NPC compound collection, primary HTS (AID 1117346;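 active = compounds that lower survival of DLD-1 colon cancer cells in the luminescence readout, no cutoff given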); conditions: DLD-1 viability, CellTiter-Glo luminescence; at 20 µM (top of the series)

SMILES | nuclear beta-catenin stimulation ([1]; at 10 µM) | nuclear beta-catenin stimulation ([1]; stimulation, at 2 µM) [%] | insulin secretion stimulation [2] | viability decrease [3] | tube area decrease [4] | GLP1 secretion stimulation [5] | inhibition of viability [6] | viability decrease (inhibition) [7] | viability decrease (inhibition) [8]
O=C1Cc2cc(Cl)ccc2N1 | -0.3% (inactive) | -1.5 | 1% (inactive) | 4.9% (inactive) | 2.8% (inactive) | 3.9% (inactive) | 8.4% (inactive) | -9.4% (inactive) | 2.7% (inactive)
CC(C)[N+](C)(C)CC(O)COc1cccc2ccccc12 (stereo not given) | -2.3% (inactive) | -0.7 | 2.4% (inactive) | 7.2% (inactive) | -21% (inactive) | 3% (inactive) | 34.1% (inactive) | -0.7% (inactive) | 5.7% (inactive)
C[C@@H](O)[C@H]1C(=O)N2C(C(=O)[O-])=C(SC3Cn4cnc[n+]4C3)[C@H](C)[C@H]12 (stereo not given in full) | -0.3% (inactive) | -2.1 | 6.4% (inactive) | -16.5% (inactive) | -9.3% (inactive) | 0.8% (inactive) | 15.4% (inactive) | -6.5% (inactive) | 5.3% (inactive)
COc1cccc(CCc2ccccc2OCC(CN(C)C)OC(=O)CCC(=O)O)c1 (stereo not given) | -0.6% (inactive) | 3.9 | 11.9% (inactive) | 53.9% (active) | 0.9% (active) | 8.6% (inactive) | 72.9% (active) | 87.5% (active) | 21.8% (inactive)
O=Cc1ccc(O)c(O)c1O | 1.4% (inactive) | 1.9 | -1.7% (inactive) | 87.5% (active) | 3.3% (inactive) | 3.4% (inactive) | 44.2% (inactive) | 78.5% (active) | 36.5% (inactive)
Cc1c(C)n(Cc2ccccc2)c2ccc(C(=O)OCCN(C)C)cc12 | 12.1% (inactive) | -0.2 | 79.2% (active) | 90.9% (active) | 29.5% (inactive) | 10.7% (inactive) | 98.9% (active) | 88.7% (active) | 95% (active)
O=C(c1ccccc1)C(O)c1ccccc1 (stereo not given) | 0.5% (inactive) | 0.8 | -1.6% (inactive) | -1.05% (inactive) | -9.2% (inactive) | -0.3% (inactive) | 2.8% (inactive) | 9.2% (inactive) | 6.95% (inactive)
CC(C)(Cc1c[nH]c2ccccc12)NCC(O)COc1ccccc1C#N (stereo not given) | 0.2% (inactive) | 0 | 44.5% (active) | 84.6% (active) | 12.6% (inactive) | 3.9% (inactive) | 87% (active) | 109% (active) | 49.7% (inactive)
NC[C@H]1O[C@H](O[C@H]2[C@@H](O)[C@@H](O[C@H]3O[C@H](CO)[C@@H](O)[C@H](N)[C@@H]3O)[C@H](N)C[C@@H]2N)[C@H](N)C[C@H]1O | 0.2% (inactive) | 1.4 | -1.2% (inactive) | -19.7% (inactive) | -1.5% (inactive) | -0.3% (inactive) | -0.2% (inactive) | 39.1% (inactive) | -15.9% (inactive)
COc1ccc(OC(=O)N(CC(=O)O)Cc2ccc(OCCc3nc(-c4ccccc4)oc3C)cc2)cc1 | 1% (inactive) | -0.5 | -0.3% (inactive) | 100% (active) | -9% (inactive) | 51.7% (active) | 86.4% (active) | 105% (active) | 91.5% (active)
C[N+]1(CC2COC(c3ccccc3)(c3ccccc3)O2)CCCCC1 (stereo not given) | 1.5% (inactive) | -0.6 | 6.4% (inactive) | 7.4% (inactive) | -12.8% (inactive) | 0.7% (inactive) | 23.2% (inactive) | 10.8% (inactive) | 0.5% (inactive)
NS(=O)(=O)c1cc(-c2nn[nH]n2)c(NCc2cccs2)cc1Cl | -3% (inactive) | -0.1 | 6.5% (inactive) | -3% (inactive) | -8.2% (inactive) | -0.2% (inactive) | -19.7% (inactive) | 2.3% (inactive) | -10.7% (inactive)
CO[C@@H]1[C@@H](OC)[C@H](C)[C@@](O)(CC(=O)O)O[C@H]1[C@H](C)[C@H]1O[C@@]2(CC[C@@](C)([C@H]3CC[C@@](C)([C@@H]4O[C@@H]([C@H]5O[C@](C)(O)[C@H](C)C[C@@H]5C)C[C@@H]4OC4C[C@H](OC)[C@@H](OC)[C@H](C)O4)O3)O2)C[C@H](O)[C@H]1C (stereo not given in full) | -1.1% (inactive) | 10.6 | 5.4% (inactive) | 79.8% (active) | 111% (active) | 15% (inactive) | 66.7% (active) | 128% (active) | 96.7% (active)
CCOC(=O)C(O)c1ccccc1 (stereo not given) | 1.9% (inactive) | 9.6 | 0% (inactive) | -1.8% (inactive) | -9.7% (inactive) | 0.1% (inactive) | 1.4% (inactive) | -10% (inactive) | -2.3% (inactive)
CC(C)(C)CC(C)(C)c1ccc(O)c(-n2nc3ccccc3n2)c1 | 1.5% (inactive) | 1.1 | -1% (inactive) | 13.1% (inactive) | 23.9% (inactive) | -1.5% (inactive) | -8.9% (inactive) | 82.6% (active) | 22.1% (inactive)
